# ELG1 genotoxic = qHTS screen for small molecules that induce genotoxicity in human embryonic kidney (HEK293T) cells expressing luciferase-tagged ELG1 | HEK293T ELG1-luciferase reporter, luminescence, 16 h | hit rate 1.3% among 330,000 | Potency, µM (titrated, usually from 46 µM), for inactives: top-dose activity change, positive = activation, most hits filed as activators | AID 504466, 2011; further: % of control where 0% means no effect; nearly all actives have a fitted effect of over 60% in size
#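 ELG1-luciferase HEK293T cells, 2,000/well; compound pinned in; 16 hr, 37 °C, 5% CO2; ONE-Glo, 30 min RT; luminescence on CCD imager.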
# Rab9 promoter act = qHTS Assay for Rab9 Promoter Activators | hit rate 2.8% among 320,000 | Huh7 Rab9 promoter-luciferase reporter, luminescence, 24 h | Potency, µM (series often up to 9.22 µM), without a hit: at the top dose activation, negative = inhibition, actives largely listed as activators; further: % of control where 0% means no effect; nearly all actives have a fitted effect of over 60% in size
#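 Rab9 promoter-driven luciferase in stably transfected Huh7 cells; 1500 cells/well rested 2 h, exposed to compound in DMSO for 24 h at 37 °C, 5% CO2. Luminescence read 10 min after adding luciferase reagent at ambient temperature.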
# SMN2 splice up = qHTS Assay for Enhancers of SMN2 Splice Variant Expression. hit rate 2.8% among 210,000. AID 1458, 2008. HEK293 SMN2-luciferase splicing reporter, luminescence, 30-36 h. Potency, µM (titrated, usually from 46.1 µM), without a hit: at the top dose activity change, positive = activation, usual class: activators; further: % of control where 0% means no effect; nearly all actives have a fitted effect of over 55% in size
#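 HEK293 cells carry an SMN2 […]–luciferase reporter in which exon 7 inclusion puts luciferase in frame. Cells were plated 10-12 h before compound addition, then incubated 30-36 h at 37C. ONE-Glo luminescence was read; sodium butyrate at 4.5 mM final served as control.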
# NPC1 prom act = qHTS Assay for NPC1 Promoter Activators; AID 485313, 2010; Potency, µM (titrated, usually from 9.22 µM), inactives show at the highest dose activation, usual class: activators; hit rate 2.4% among 320,000; Huh7 NPC1 promoter luciferase reporter, 24 h; further: % of control where 0% means no effect; nearly all actives have a fitted effect of over 60% in size
#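 Luminescence read-out of NPC1 promoter-driven luciferase in stably transfected Huh7 cells; compounds delivered in DMSO and left 24 h at 37C, 5% CO2, qHTS titration format.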
# KinaseGlo FLuc = Counterscreen for Luciferase (Kinase-Glo TM) Inhibition; hit rate 0.28% among 200,000; Luciferin 4-monooxygenase (Photuris pensylvanica), Q27757; Kinase-Glo luciferase, ATP luminescence, 8 min; Potency, µM (doses to about 38.3 µM), without a hit: top-dose activity change, negative = inhibition, most hits filed as inhibitors; further: on the % scale 0 is the no-effect control and ±100 the full control effect; nearly all actives have a fitted effect of over 60% in size
#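 Inhibition of Kinase-Glo luciferase light generation was assessed at 10 uM ATP in pH 7.2 imidazole buffer, with luminescence measured after eight minutes at ambient temperature.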
# FLuc counter = qHTS profiling assay for firefly luciferase inhibitor/activator using purifed enzyme and Km concentrations of substrates (counterscreen for miR-21 project) | Luciferin 4-monooxygenase (Photinus pyralis), P08659 | purified FLuc, Km substrates, luminescence inhibition | Potency, µM (titrated, usually from 57.5 µM), for the others: at the highest dose activity change, negative = inhibition, most hits filed as inhibitors | hit rate 6.9% among 360,000;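 further: plate controls were vehicle for no effect and reference inhibitor for full effect; nearly all actives have a fitted effect of over 55% in size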
# Target sequence (P08659 whole entry, looked up): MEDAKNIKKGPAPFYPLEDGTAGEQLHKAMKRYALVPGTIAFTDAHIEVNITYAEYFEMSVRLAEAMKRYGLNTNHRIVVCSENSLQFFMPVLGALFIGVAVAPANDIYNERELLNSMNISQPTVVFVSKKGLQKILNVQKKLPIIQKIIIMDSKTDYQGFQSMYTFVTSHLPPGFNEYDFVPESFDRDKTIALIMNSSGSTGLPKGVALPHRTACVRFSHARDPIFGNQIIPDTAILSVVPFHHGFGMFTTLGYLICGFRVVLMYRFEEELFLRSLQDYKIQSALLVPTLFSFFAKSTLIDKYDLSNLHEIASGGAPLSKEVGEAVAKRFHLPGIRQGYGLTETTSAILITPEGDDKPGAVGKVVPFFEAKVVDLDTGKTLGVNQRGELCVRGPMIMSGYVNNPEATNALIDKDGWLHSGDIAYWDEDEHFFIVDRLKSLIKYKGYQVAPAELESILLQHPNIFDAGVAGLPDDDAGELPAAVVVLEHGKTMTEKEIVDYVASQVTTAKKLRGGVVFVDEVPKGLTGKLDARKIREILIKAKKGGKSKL
#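 Purified P. pyralis luciferase, 10 nM final, with Km-level 10 uM D-luciferin and 10 uM ATP in 50 mM Tris acetate pH 7.5, 10 mM Mg acetate, 0.01% Tween-20, 0.05% BSA; 6-point qHTS titration about 60 µM downward; luminescence read.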
# Starred values were filed as active, the others as inactive; ? = inconclusive; nt = no result shown. Most compounds without a hit are left out; they make up all but 7.5% or so of the library. The call rests on the fitted dose curve; in most records, active means well fitted curve in the direction sought with a large enough effect; inconclusive means small, poorly fitted or top-dose-only effect, or another doubt; inactive means no such curve, though single readings can be large; an effect the other way counts as inactive or inconclusive. Potency means the concentration at half of the fitted maximal effect.
SMILES,ELG1 genotoxic,Rab9 promoter act,SMN2 splice up,NPC1 prom act,KinaseGlo FLuc,FLuc counter
Cc1ccc(-c2cc(C(=O)N3CCOCC3)c3cc(C)ccc3n2)cc1,1%,5%,nt,15%,nt,6.7µM*
N#Cc1ccc(C(=O)Nc2ccccc2-c2nc3ccccc3s2)c(F)c1,nt,nt,0%,nt,nt,-5%
COc1cccc2cc(C(=O)NCCC3=CCCCC3)c(=O)oc12,5%,3%,13%,-1%,0%,?
CC(=O)CSc1nnc2[nH]c(=O)cc(N)n12,nt,nt,nt,nt,nt,-1%
O=C(NC(=S)Nc1ccc(CN2CCCCC2)cc1)c1cc2ccccc2o1,2%,-1%,nt,3.2µM*,nt,-3%
Cc1cccc(N2CCN(C(=O)c3cc4c(=O)[nH]c5ccc(C)cc5c4s3)CC2C)c1 (stereo not drawn),nt,nt,-9%,nt,nt,-7%
O=C1NN(c2ccccc2)C(=O)/C1=C\c1ccc2c(c1)OCO2,-2%,5%,nt,-1%,nt,5.4µM*
Cc1ccc2oc(Nc3nc(-c4ccccc4)cc(=O)[nH]3)nc2c1,21µM*,?,-15%,20%,-3%,?
O=C(N/N=C/c1ccc(O)c(O)c1)N/N=C/c1ccc(O)c(O)c1,7%,-14%,nt,0%,nt,5.4µM*
COc1ccccc1-c1cc(C(=O)NC2CCCC2)no1,?,?,nt,?,nt,19µM*
CC(C)N1C(=O)CN(C2CCCCCC2)C(=O)C1c1ccccc1F (stereo not drawn),?,?,7%,3.5µM*,-2%,-14%
O=C(N/N=C/c1cccc([N+](=O)[O-])c1)c1c[nH]c2ccccc12,12%,?,nt,2.2µM*,nt,17µM*
CC(C)(C)OC(=O)N1CCC(c2cc(=O)n3[nH]c(-c4ccc(Cl)cc4)cc3n2)CC1,-12%,6%,-14%,0%,-4%,-6%
CN(CC(=O)Nc1ccc(F)cc1F)S(=O)(=O)c1cccc2nsnc12,nt,nt,-12%,nt,nt,-3%
CCC(C)NC(=O)CCc1c(C)nc2cc(-c3ccc(OC)cc3OC)nn2c1C (stereo not drawn),nt,nt,5%,nt,nt,-1%
CCOc1cc(/C=C(\C#N)C(=O)Nc2ccc(OC)cc2)ccc1OCc1cc(=O)n2nc(CC)sc2n1,nt,nt,-3%,nt,nt,0%
CCN(c1ncnc2c1cnn2-c1cccc(Cl)c1)C1CCCCC1,nt,nt,nt,nt,nt,3.8µM*
CCOc1ccc(NC(=O)Nc2ccccc2SC)cc1,?,?,nt,4µM*,11µM*,2.7µM*
COc1ccc(Nc2nc(-c3ccccc3)nc3ccccc23)c(OC)c1,-6%,-5%,-12%,-12%,1%,-19%
O=C(Nc1ccccc1C(=O)O)c1ccc2c(c1)C(=O)N(c1cccc([N+](=O)[O-])c1)C2=O,0%,-7%,nt,1%,nt,27µM*
CCN(CC(=O)Nc1ccc(NC(C)=O)cc1)C(=O)CCCOc1ccc(C(C)(C)C)cc1,?,0%,nt,0%,nt,15µM*
Nc1nnc(SCc2ccc([N+](=O)[O-])cc2)s1,-4%,-2%,-24%,1%,5%,-2%
COc1ccc(C2CC(=O)c3cc(-c4nc(-c5cccc(Cl)c5)cs4)c(=O)[nH]c3C2)cc1OC (stereo not drawn),nt,nt,2%,nt,nt,8%
COC(=O)C1CCN(C(=O)CN2C(=O)NC3(CCC(C)CC3)C2=O)CC1 (stereo not drawn),-1%,nt,nt,nt,nt,nt
CCOC(=O)Cc1csc(NC(=O)COc2ccc3ccccc3c2)n1,0%,-6%,-7%,1%,-2%,13µM*
SMILES,ELG1 genotoxic,Rab9 promoter act,SMN2 splice up,NPC1 prom act,KinaseGlo FLuc,FLuc counter
O=C(COC(=O)c1cccc([N+](=O)[O-])c1)NCc1cccs1,3%,4%,-2%,0%,1%,4%
CSc1ncccc1C(=O)OCc1ccccc1,?,?,1%,20%,-5%,19µM*
O=C(NC1CC(=O)N(c2ccc(F)cc2)C1)c1cc2ccccc2o1 (stereo not drawn),nt,nt,nt,nt,nt,-2%
COc1ccc(NC(=O)CN2CCN(C(=S)NC3CCCC3)CC2)cc1,0%,-3%,nt,-3%,nt,5%
CC(C)(C)C(=O)OCc1cn(-c2ccc(Cl)cc2)nn1,?,11%,0%,?,-4%,15µM*
CCC(C)NC(=O)Cn1ccc2cc(S(=O)(=O)N3CCCCC3)ccc21 (stereo not drawn),nt,nt,nt,nt,nt,6%
CCOC(=O)C1=C(O)/C(=C/c2ccc(CNC(=O)C(=O)Nc3ccc(C)cc3)o2)N=C1C,?,11%,-12%,8%,13%,7.6µM*
O=C(COC(=O)c1c2c(nc3ccccc13)/C(=C/c1ccco1)CC2)NC1CCCC1,-2%,27%,28%,19%,-6%,5.4µM*
CCn1ccnc1CN(C)C(=O)c1cc(COc2ccccc2SC)on1,?,2.8µM*,nt,?,nt,12µM*
OC1(CNCc2cn[nH]c2-c2cc3ccccc3o2)CCCCC1,0%,-9%,nt,-2%,-1%,-1%
O=C(O)c1ccc(Nc2nc(-c3ccccc3)nc3ccccc23)cc1,-6%,-9%,nt,-4%,nt,21µM*
Nc1ccc2oc(-c3ccccn3)nc2c1,?,?,2.8µM*,?,?,19µM*
O=C(Nc1ccncc1)Nc1ccc(Cl)cc1,14%,6%,nt,22%,nt,21µM*
CC(=O)N1c2ccc(S(=O)(=O)NCCC(=O)Nc3ccc(Br)c(C)c3)cc2CC1C (stereo not drawn),nt,nt,nt,nt,nt,-13%
O=C1NN(c2ccc(F)cc2)C(=O)/C1=C/c1cccs1,-1%,-3%,nt,-1%,-8%,24µM*
O=C(Nc1nc(-c2ccccn2)cs1)c1ccc(Cl)s1,17%,-1%,-66%,3%,2%,17µM*
Cc1cccc(C)c1OCc1nc2c3cnn(-c4ccccc4Br)c3ncn2n1,nt,nt,-4%,nt,nt,?
Cn1cccc1C(=O)NC(=O)COC(=O)c1ccc(O)cc1,7%,9%,-9%,-28%,-2%,-13%
O=C(CN(Cc1ccco1)C(=O)CNS(=O)(=O)c1ccccc1)NCc1ccc(F)cc1,18µM*,20%,-5%,16%,1%,6%
Cn1ncc2c(=O)[nH]cnc21,0%,-3%,5%,-2%,0%,3%
COCCn1c(C)cc(O)c(C(c2ccccc2OC)N2CCN(c3ccccc3)CC2)c1=O (stereo not drawn),nt,nt,nt,nt,nt,1%
Cc1cccc(/N=C/c2sc3ccccc3c2O)n1,4.6µM*,?,nt,21%,nt,0.48µM*
Cc1cc(C(=O)N/N=C/c2ccco2)n[nH]1,14%,22%,8%,14%,-12%,-18%
COc1ccc(CCNC(=O)C(=O)c2cn(CC(=O)N3CCOCC3)c3ccccc23)cc1OC,6%,1%,nt,-1%,nt,21µM*
COc1ccc(CCNC(=O)c2c[nH]n3c(=O)c(Cc4ccccc4Cl)c(C)nc23)cc1OC,nt,nt,nt,nt,nt,-15%
CCOc1ccc(C(=O)Nc2ccc(N3CCN(C)CC3)cc2)cc1Br,10%,-3%,-6%,28%,-3%,6µM*

# Bioassay records (PubChem BioAssay)
